Data as given in PubChem BioAssay (NCATS).
Results filed as inconclusive are left out. Calls come from the whole dose curve; as a rule, active = well fitted inhibition curve with a large enough effect; inconclusive = small, poorly fitted or top-dose-only effect; inactive = no such curve, though single readings can be large or run the other way.

Assay: Primary qHTS for small molecule stabilizers of the endoplasmic reticulum resident proteome: Secreted ER Calcium Modulated Protein (SERCaMP) assay (AID 1508630)
Details: SH-SY5Y GLuc-SERCaMP (Gaussia luciferase released on ER calcium loss) secretion, thapsigargin, luminescence; series mostly up to 38.4 µM; activity change, negative = inhibition: at the top concentration
Summary of the method: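 GLuc-SERCaMP-expressing SH-SY5Y cells, pretreated 16 h with compound, are challenged with thapsigargin to empty ER calcium stores; after 4 h, coelenterazine is added directly to the medium and luminescence is imaged.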
% is set by controls: 0 for no effect and ±100 for the full control effect.

Activity change, negative = inhibition, inactive:
COC(=O)/C(=C1/OC(=O)C(c2ccccc2)=C1O)c1ccccc1 14.6%, O=C(O)C1Cc2c([nH]c3ccccc23)C(c2coc3ccccc3c2=O)N1 (configuration not stated) 4.26%, COC(=O)N1c2ccccc2C23[C@@H]4CN5CCC[C@]6(CCC12C(O)(C6)C4=O)[C@H]53 -8.91%, O=C(O)c1ccc(-c2ccc3cc(C45CC6CC(CC(C6)C4)C5)c(O)cc3c2)cc1 -16%, OCC1=CC[N+]2(Cc3ccccc3)CCC(O)[C@@H]12 (some centres not stated) -23.2%, COc1c2c(cc3c1C(CC(=O)c1c(O)c(OC)c4occc4c1OC)[N+](C)(C)CC3)OCO2 (configuration not stated) -14.3%, CN1C(=O)N(C)C2=NNC=NC2(O)C1=O (configuration not stated) 1.04%, CC1=CC(=O)C2=C(C)C[C@H](OC(=O)Cc3ccccc3)C3[C@H](OC(=O)[C@H]3C)C12 (some centres not stated) -23.7%, CC(C)=CCC1=C(O)[C@](O)(CC=C(C)C)C(=O)C(C(=O)CC(C)C)=C1O 51.6%, COC1=C[C@@H](C)C2CC3OC(=O)C[C@H]4C(C)=C(OC)C(=O)C([C@@]2(C)C1=O)[C@@]34C (some centres not stated) -14.5%, CC1(C)Oc2ccc3ccc(=O)oc3c2CC1=O 12.5%, COc1cc(CCNC(C)=O)c(C(=O)/C=C/c2cccc(OC)c2OC)cc1OC -19.6%, COc1cc2c(cc1OC)C(/C=C/c1ccc(OC)c(OC)c1OC)=NCC2 156%, COc1c2c(nc3occc13)C(CC=C(C)C)(OC)C(=O)C=C2 (configuration not stated) 19.4%, CC(=O)Nc1ccccc1C(=O)C(=O)O -9.75%, COc1cc(C/C=C\c2ccccc2)c(OC)cc1O -4.11%, C/C=C/c1ccc(OC(C)[C@@H](O)c2ccc(O)c(OC)c2)c(OC)c1 (some centres not stated) 12.4%
